Drawing on PubChem BioAssay, this text covers outcome for 29 compounds.

SMILES strings stand for the structures. Measured potencies and affinities stand elsewhere. Inconclusive results are not listed. Activity calls are given as the source filed them.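 The calls were made as follows: active = fitted half-maximal concentration for viability loss no higher than twice the top valid dose, in every repeat run; inconclusive = repeat runs disagree, flat partial loss, or poor curve fit; inactive = the rest.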

The test in a line: IOSE-T80 viability loss, PAX8-independent line – cell-based, cherry-pick, selectivity assay for PAX8 inhibitor project, dose response (AID 687032).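 Also: cells exposed to compound for 96 h before reading.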 Particulars: CellTiterGlo ATP luminescence, 96 h; series mostly up to 35 µM. A general note: Cellular ATP, detected with luciferase, serves as a proxy for viable cell number.
Turning to `Nc1ccc(-c2nc3ccc(C(=O)O)cc3s2)cc1`, the outcome was inactive.
Consider `COc1cccc(-c2ccc(C3[C@@H]4CN(C(=O)C5CC5)C[C@H]3N4)cc2)c1` (some centres undefined), for which the compound was classed as inactive.
The value for `NS(=O)(=O)c1ccc(CCN2C(=O)/C(=C\c3ccc(Cl)cc3)SC2=S)cc1` was “inactive”.
As for `C[C@@H]1CN([C@H](C)CO)C(=O)c2cc(NS(=O)(=O)c3ccccc3)ccc2O[C@@H](C)CCCCO[C@H]1CN(C)Cc1ccc(C(F)(F)F)cc1`, the entry is “inactive”; as for `O=C1CN(S(=O)(=O)Cc2ccccc2)C[C@H]2[C@H](c3ccc(C#Cc4ccc(F)cc4)cc3)[C@H](CO)N12`, “inactive”.
The value for `O=C(C1CC1)N1C[C@@H]2N[C@H](C1)C2c1ccc(-c2cccc(F)c2)cc1` (some centres undefined) was “inactive”; that for `C[C@@H]1CN([C@@H](C)CO)C(=O)Cc2cc(NC(=O)Cc3ccccc3)ccc2O[C@H]1CN(C)Cc1ccc(-c2ccccc2)cc1` was “inactive”; that for `COc1cccc(C#Cc2ccc([C@H]3[C@@H](CO)N(C(=O)c4ccccn4)[C@H]3C#N)cc2)c1` was “inactive”.
In the case of `Cn1cnc(S(=O)(=O)N2C[C@@H]3N[C@H](C2)C3c2ccc(-c3ccccc3F)cc2)c1` (some centres undefined), the compound was classed as inactive.
As for `C[C@@H]1CCCCO[C@@H](CN(C)S(=O)(=O)c2ccccc2)[C@H](C)CN([C@H](C)CO)C(=O)c2cc(NC(=O)Nc3ccc(C(F)(F)F)cc3)ccc2O1`, the entry is “inactive”; as for `C[C@H](CO)N1C[C@H](C)[C@H](CN(C)Cc2ccc3c(c2)OCO3)OCCCC[C@H](C)Oc2ccc(NC(=O)Nc3ccc(C(F)(F)F)cc3)cc2C1=O`, “inactive”; as for `O=C(C[C@H]1C[C@@H]2c3cc(NS(=O)(=O)c4ccc(F)cc4)ccc3O[C@@H]2[C@@H](CO)O1)N1CCc2ccccc2C1`, “inactive”.
The value for `Cc1ccc2nc(-c3ccc(Br)cc3)cn2c1` was “inactive”; that for `COc1ccc(S(=O)(=O)N(C)C[C@@H]2OCCCC[C@H](C)Oc3ccc(NS(=O)(=O)c4ccc(Cl)cc4)cc3C(=O)N([C@H](C)CO)C[C@@H]2C)cc1` was “inactive”; that for `C[C@H](CO)N1C[C@H](C)[C@@H](CN(C)Cc2ccc(C(F)(F)F)cc2)OCCCC[C@H](C)Oc2ccc(NS(=O)(=O)c3ccc(F)cc3)cc2C1=O` was “inactive”.
`COc1ccc(S(=O)(=O)Nc2ccc3c(c2)C(=O)N([C@@H](C)CO)C[C@@H](C)[C@H](CN(C)Cc2ccc(C(F)(F)F)cc2)OCCCC[C@H](C)O3)cc1`: the compound was classed as inactive.
As for `COc1ccccc1S(=O)(=O)N(C)C[C@H]1Oc2cc(C#CCC3CCCC3)ccc2S(=O)(=O)N([C@@H](C)CO)C[C@H]1C`, the entry is “inactive”; as for `COc1ccc(S(=O)(=O)N(C)C[C@@H]2Oc3ccc(NC(=O)Nc4ccc(C(F)(F)F)cc4)cc3CC(=O)N([C@H](C)CO)C[C@@H]2C)cc1`, “inactive”.
As for `COc1ccccc1C#Cc1ccc([C@H]2[C@H](C#N)N(C(=O)C3CCC3)[C@H]2CO)cc1`, the entry is “inactive”.
The value for `COc1ccccc1C#Cc1ccc([C@H]2[C@H](C#N)N(C(=O)C3CC3)[C@H]2CO)cc1` was “inactive”; that for `Cc1ccc(S(=O)(=O)Nc2ccc3c(c2)C(=O)N([C@H](C)CO)C[C@@H](C)[C@@H](CN(C)Cc2ccc(C(F)(F)F)cc2)OCCCC[C@H](C)O3)cc1` was “inactive”.
In the case of `C[C@@H]1CN([C@@H](C)CO)S(=O)(=O)c2ccc(C#Cc3ccccc3F)cc2O[C@H]1CN(C)C(=O)Cc1ccccc1`, the compound was classed as inactive.
As to `C[C@H]1CCCCO[C@H](CN(C)S(=O)(=O)c2ccccc2)[C@@H](C)CN([C@@H](C)CO)C(=O)c2cc(NS(=O)(=O)c3ccc(Cl)cc3)ccc2O1`, the outcome was inactive.
The value for `C[C@H](CO)N1C[C@H](C)[C@@H](CN(C)Cc2ccc(C(F)(F)F)cc2)Oc2ccc(NS(=O)(=O)c3ccc(Cl)cc3)cc2CC1=O` was “inactive”; that for `O=C(C[C@@H]1C[C@@H]2c3cc(NS(=O)(=O)c4ccc(F)cc4)ccc3O[C@@H]2[C@@H](CO)O1)NCc1ccc(Oc2ccccc2)cc1` was “inactive”; that for `C[C@H](CO)N1C[C@H](C)[C@H](CN(C)Cc2ccc(C(=O)Nc3ccccc3N)cc2)Oc2ccc(N(C)C)cc2C1=O` was “inactive”.
On to `N#C[C@@H]1[C@@H](c2ccc(C#Cc3ccccc3F)cc2)[C@H](CO)N1C(=O)C1CCCCC1`, for which the compound was classed as inactive.
As for `COc1ccc(S(=O)(=O)Nc2ccc3c(c2)C(=O)N([C@H](C)CO)C[C@H](C)[C@@H](CN(C)S(=O)(=O)c2ccc(Cl)cc2)OCCCC[C@H](C)O3)cc1`, the entry is “inactive”; as for `Cn1nnnc1Sc1ncnc2scc(-c3cccc(Br)c3)c12`, “inactive”.
